Screening data (PubChem BioAssay)
D3 antag – qHTS of D3 Dopamine Receptor Antagonist: qHTS; 360,000 compounds, 2.5% hits; D3R cells, DiscoveRx beta-arrestin luminescence, antagonist mode; hits give low values; max response, negative = inhibition, %; in the data active = max response below about -50%; inconclusive = no clear call, values can overlap the other calls
Target sequence (P35462 whole entry, looked up): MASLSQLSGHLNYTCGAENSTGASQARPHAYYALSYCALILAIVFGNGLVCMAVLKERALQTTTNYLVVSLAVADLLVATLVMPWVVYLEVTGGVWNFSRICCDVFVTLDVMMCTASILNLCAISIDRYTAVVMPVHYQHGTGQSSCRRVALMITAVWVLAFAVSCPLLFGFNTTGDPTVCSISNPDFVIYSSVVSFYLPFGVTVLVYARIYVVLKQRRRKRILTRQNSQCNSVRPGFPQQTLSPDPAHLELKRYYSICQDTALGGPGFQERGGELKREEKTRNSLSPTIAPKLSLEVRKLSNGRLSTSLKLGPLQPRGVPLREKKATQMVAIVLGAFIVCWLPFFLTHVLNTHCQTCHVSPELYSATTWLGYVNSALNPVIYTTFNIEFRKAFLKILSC
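Cells expressing the human receptor were seeded at 1500 cells/well, incubated overnight at 37 degrees C in 5% CO2, then exposed to library compounds with dopamine controls for 90 minutes at 37 degrees C before luminescent detection.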
DRD3 agonist – qHTS of D3 Dopamine Receptor Agonist: qHTS | AID 652048, 2013 | D(3) dopamine receptor (Homo sapiens), P35462 | 410,000 compounds, 0.58% hits | max activation, % | D3R DiscoveRx beta-arrestin cells, luminescence, 90 min; in the data active = max activation above about 30%
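Cells at 1500/well, incubated overnight, then treated with pinned compounds (dopamine as control) for 90 min at 37 degrees C. DiscoveRx reagent added for 30 - 60 minutes at room temperature; luminescence read.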
GLP-1R agonist – qHTS of GLP-1 Receptor Agonists; HEK293 GLP-1R CRE-luciferase, luminescence, 4-6 h; cells express a hypersensitive GLP-1R form; Potency, µM (titrated, usually from 45.6 µM), actives largely listed as activators; 380,000 compounds, 0.007% hits
GLP1R inv ag – qHTS of GLP-1 Receptor Inverse Agonists (Inhibition Mode); Glucagon-like peptide 1 receptor (Homo sapiens), P43220; HEK293 GLP-1R CRE-luciferase, luminescence, 24 h; GLP-1R form is constitutively active; Potency, µM (top dose mostly 38.3 µM), hits mostly inhibitors; 410,000 compounds, 1.6% hits; AID 624417, 2012; note: nearly all actives have a fitted effect of over 55% in size
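Luminescence readout: a drop in cAMP-driven luciferase signal flags inverse agonism at a constitutively active GLP-1R stably expressed in HEK293. Compound exposure lasted 24 hr at 37 deg C, 5% CO2.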
A number is an active result; i = inactive; ? = inconclusive; nt = no result given; ! = not active in a repeat; [ ] = another dose, or the depositor's remark. This is a sample that favours compounds with a hit; in the whole collection about 4.3% have one here. Unless noted, calls come from the whole dose curve; as a rule, active = well fitted curve in the direction sought with a large enough effect; inconclusive = small, poorly fitted or top-dose-only effect, or another doubt; inactive = no such curve, though single readings can be large; an effect the other way counts as inactive or inconclusive.

SMILES | D3 antag | DRD3 agonist | GLP-1R agonist | GLP1R inv ag
O=C(Nc1cccc(Cl)c1Cl)c1cc(S(=O)(=O)N2CCCc3ccccc32)ccc1F | nt | i | nt | ?
COC(=O)N1CCCc2cc(S(=O)(=O)N3CCN(c4ccccc4)CC3)ccc21 | nt | i | i | i
O=C(N/N=C\c1cccc(F)c1)c1ccc(Cn2cc(Br)c([N+](=O)[O-])n2)o1 | -87 | i | i | i
Oc1ccc(C(=S)N2CCN(Cc3ccccc3)CC2)cc1 | i | i | i | i
O=C1Nc2c(Cl)cc(Cl)cc2C1=O | -92.8 | i | i | i
CCCNC(=O)c1cccc(Cn2nc(C)c(Br)c2C)c1 | i | i | i | ?
C=C1CCC(O)C2(C)CCC3C(C)C(=O)OC3C12O (stereo not given) | i | i | i | i
O=C(Cn1c(=O)n(-c2ccccc2)c(=O)c2c3c(sc21)CCCC3)Nc1cccc(F)c1 | nt | i | i | i
Cc1ccc(NC(=O)/C(C#N)=C/c2ccccc2Cl)cc1C | nt | i | nt | i
CN1CCN(CCn2c(=S)[nH]c3ccccc3c2=O)CC1 | i | i | i | i
O=S(=O)(NN=C1CCCCCC1)c1ccc(Cl)cc1 | i | i | i | i
Cc1ccc(S(=O)(=O)N(CCC(=O)NCc2ccccc2F)c2ccccc2)cc1 | i | i | i | ?
Clc1ccc(Cl)c(-c2ccc(/C=N/c3ncn[nH]3)o2)c1 | i | 32 | i | i
C[C@H](CO)N1C[C@H](C)[C@H](CN(C)Cc2ccccc2)Oc2c(NC(=O)Nc3ccc(F)cc3)cccc2C1=O | ? | i | i | i
Cc1cccc(N2CCN(CC(O)COc3ccc(Cl)cc3)CC2)c1 (stereo not given) | -80.2 | i | i | i
COc1ccccc1COCC(O)CNCC1(N2CCCCC2)CCCCC1 (stereo not given) | -60.3 | i | i | i
Cc1ccc(C2N(c3ccc(Cl)cc3)C(=O)N3CCCN23)cc1 (stereo not given) | i | i | i | 10µM
COc1ccc(CC2(CO)CCN(C/C=C/c3ccccc3OC)CC2)cc1 | -92.9 | i | i | ?
CCOc1cc2[nH]c(=O)n(CCCN3CCN(c4ccc(OC)cc4)CC3)c(=O)c2cc1OCC | ? | i | i | i
COC(=O)c1cc(NC(=O)c2cc3sccc3n2Cc2ccc(Cl)cc2)cc(C(=O)OC)c1 | nt | i | i | i
COc1ccccc1CNCCSc1nnnn1C | nt | i | i | i
Cc1c(C(=O)N(Cc2cccc(Br)c2)C2CCS(=O)(=O)C2)oc2ccc(F)cc12 (stereo not given) | i | i | i | 22µM
CC1=C(CO)C(=O)OC([C@@H](C)C2CC[C@H]3C4C[C@H]5O[C@]56[C@@H](O)C=CC(=O)[C@]6(C)C4CC[C@]23C)C1 (stereo not given in full) | -136 | i | i | i
O=[N+]([O-])c1cc(-c2ncccn2)c([N+](=O)[O-])s1 | -104 | i | i | ?
Oc1c(C(c2ccc(Cl)cc2)N2CCCC2)sc2nc(-c3ccco3)nn12 (stereo not given) | nt | i | nt | i
SMILES | D3 antag | DRD3 agonist | GLP-1R agonist | GLP1R inv ag
COc1cccc(C2CNC3(CCCC(C)C3)c3[nH]c4ccccc4c32)c1OC (stereo not given) | i | i | i | ?
O=C(O)CCCN1C(=O)/C(=C/c2ccc(-c3nc4ccccc4s3)o2)SC1=S | -81.8 | i | i | i
CCN(CC)CCNC(=O)C1CCC(=O)N(c2ccc(OC)cc2)C1c1ccc(F)cc1 (stereo not given) | -67 | i | i | i
CN(C)CC(O)COc1cc2ccccc2cc1C(=O)N1CCCCC1 (stereo not given) | -59 | i | i | i
CCOC(=O)C(=Cc1ccc(-n2ccnc2)cc1)C(=O)OCC | -55.6 | i | i | ?
O=C1c2ccccc2C(=O)N1CC1CCCO1 (stereo not given) | i | i | i | i
O=C(NCc1ccc(F)cc1)C1CCC(CNS(=O)(=O)c2cccs2)CC1 (stereo not given) | i | i | i | i
O=C(C1CCCCC1)N(Cc1ccccc1)c1ccccn1 | i | i | i | ?
O=C(c1ccc2c(c1)N(Cc1ccc(Cl)cc1)C(=O)c1ccccc1S2=O)N1CCN(c2ccccc2F)CC1 (stereo not given) | nt | i | i | i
CSc1nc(SCC(=O)NC(c2ccccc2)c2ccccc2)c2c3c(sc2n1)CN(C)CC3 | -92 | i | i | i
O=C(c1ccco1)N1CCN(C(=O)c2cnn(-c3cccc(F)c3)c2C2CCNCC2)CC1 | i | 84! | i | i
O=c1c(Br)ccc(Br)cc1Br | -114 | i | i | ?
COC(=O)[C@@H]1C[C@]2(OC(=O)c3ccccc3)C=CC(=O)C[C@@H]2N1C(=O)OCc1ccccc1 | ? | i | i | 7.1µM
CC(C)(C)C(=O)CSc1nc2ccsc2c(=O)n1Cc1ccccc1F | nt | i | nt | 13µM
FCCCOc1ccc(CN2CCN(c3ccccc3F)CC2)cc1 | -60 | i | i | i
COc1ccc(Cl)cc1NC(=O)N1CCC(CN2CCCCCC2)CC1 | nt | i | nt | i
Cc1ccc(S(=O)(=O)N2CCCCC2)cc1NC(=O)CCCOc1ccccc1 | i | i | i | 5.62µM
CCCc1nc2oc3c(NCCN(C)C)ncnc3c2c2c1CCCC2 | -54 | i | i | i
Cc1ccc(-n2nc3c(=O)n(CCCC(=O)NC(C)c4ccccc4)nc(C)c3c2C)cc1 (stereo not given) | nt | i | nt | i
O=C(O)CNC(=S)N(Cc1ccco1)Cc1ccccc1Cl | i | i | i | i
COc1cccc2nc3c(C(=O)NCCN(C)C)cccc3cc12 | i | i | i | 12.6µM
CCN(CC)c1ccc(C(=O)NCc2ccc3c(c2)CCN3C(=O)c2ccccc2)cc1 | nt | i | nt | i
Cc1cccc(NC(=O)CN2C(=O)C3(SCC(=O)N3c3ccccc3)c3ccccc32)c1 (stereo not given) | nt | i | i | ?
O=C(NC1CC1)c1ccc2sc([C@H]3C[C@H](O)[C@@H](CO)O3)nc2c1 | i | i | i | i
O=C(CSc1nnc(Nc2ccccc2F)s1)Nc1cccc(S(=O)(=O)N2CCCCC2)c1 | i | i | i | 10µM
CCc1ccc(NC(=O)c2ccc3c(c2)c(C)c(C)n3Cc2ccccc2)cc1 | nt | i | nt | ?
C/C(=N\NC(=O)c1ccc(Cl)cc1)c1ccccn1 | -106 | i | i | ?
CC(=O)NC12CC3CC(C1)CC(C(=O)N(C)CC(=O)Nc1cccc(F)c1)(C3)C2 | i | i | i | i
COc1cc(C(=O)N2CCC(c3nc4ccccc4o3)CC2)cc(OC)c1OC | nt | i | nt | i
Cc1ncc(CO)c(/C=N/Nc2ccc(C(F)(F)F)cn2)c1O | -74 | i | i | i
